# Records with an inconclusive call do not appear. A number with no mark means an inactive call. Calls come from the whole dose curve; as a rule, active = well fitted inhibition curve with a large enough effect; inconclusive = small, poorly fitted or top-dose-only effect; inactive = flat fitted curve, though single readings scatter.
# Target: Calcium and integrin-binding protein 1 (Homo sapiens) (UniProt Q99828)
# Test: Primary qHTS for Identification of Calcium Integrin Binding Protein 1 (CIB1) Competitor (AID 1508620); note: top concentration of the series differs between compounds
# Details: CIB1-GST / FITC-alphaIIb peptide fluorescence polarization; series mostly up to 114 µM; activity change, negative = inhibition: at the top concentration
# Method in brief: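 Fluorescence polarization competition: GST-tagged CIB1 (1 uM final) preincubated with compound 15 min at room temperature, then FITC-labelled alphaIIb peptide (100 nM final) added. After 15 min at room temperature, polarization read at Ex 480/Em 540.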
# % is set by controls: 0 for no effect and ±100 for the full control effect.
# Calcium and integrin-binding protein 1 (Homo sapiens), sequence (Q99828 whole entry, looked up): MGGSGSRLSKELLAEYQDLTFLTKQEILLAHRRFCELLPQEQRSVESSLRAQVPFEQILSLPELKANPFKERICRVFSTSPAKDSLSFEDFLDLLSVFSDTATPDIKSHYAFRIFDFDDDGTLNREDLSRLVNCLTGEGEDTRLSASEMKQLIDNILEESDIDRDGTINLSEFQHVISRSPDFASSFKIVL
row,Compound,"activity change, negative = inhibition"
1,CC(=O)Nc1sc2c(c1-c1cccc3c1sc1ccccc13)CCNC2,9.6%
2,COc1cccc(C2c3c(ncn(-c4ccc(F)cc4)c3=N)Oc3ccc4ccccc4c32)c1 (stereo not given),6.17%
3,COc1cc(O)c(C(CC(=O)N2CC(C)CC(C)C2)c2ccc(O)cc2)c(OC)c1 (stereo not given),4.16% [at 228 µM]
4,Cc1c(P(=S)(c2ccccc2)c2ccccc2)c2ccccc2n1C(=O)Cc1ccccc1,0.757%
5,C=CCNc1oc(C2CCCC2)nc1C#N,-3.27%
6,CC(C)c1ccccc1SC1=NS(=O)(=O)c2ccccc21,-15.4%
7,O=c1c2ccccc2nc(-c2ccccc2O)n1Cc1ccccc1,3.98%
8,O=[S+]([O-])(NC[C@H]1CCC[C@H](CN[S+](=O)([O-])c2c(F)cccc2F)C1)c1ccc2c(c1)OCCO2,1.79%
9,CC(=O)N1CCN(C(=O)COC(=O)c2ccc([S+](C)(=O)[O-])c([N+](=O)[O-])c2)CC1,-7.43%
10,O=C(Cc1ccc(Cl)c(Cl)c1)Nc1ccc(S(=O)(=O)Nc2cccc(O)c2)cc1,-14.6%
11,O=C(Nc1ncc(Cc2ccc(C(F)(F)F)cc2)s1)c1cnc(-c2ccccc2)s1,7.75%
12,N#Cc1ccc(NC(=O)Nc2nnc(-c3ccncc3)s2)cc1,4.09%
13,O=[S+]([O-])(Nc1ccccc1F)c1cccc(NC/C=C/c2ccccc2)c1,2.54%
14,O=C(NCc1nnc(-c2cc3ccccc3[nH]2)s1)c1ccccc1,0.109%
15,CCOc1ccccc1-c1nnc2n1N=C(c1ccc(OC)c(OC)c1)CS2,-5.15%
16,O=C1c2ccccc2C(=O)N1c1cccc2cccnc12,6.96%
17,Cc1ccc(NS(=O)(=O)c2ccc3c(c2)CC(=O)N3)cc1C,-0.567%
18,CN(Cc1ccccc1)C(=O)C1CCN(Cc2cccc3ccccc23)CC1,1.24%
19,NC(=O)C1CCN(c2nc(-c3cccc(Br)c3)cs2)CC1,2.65%
20,Cc1ccc(-c2ccc(=O)n(CCN)n2)cc1,0.435%

row,Compound,"activity change, negative = inhibition"
1,O=C(CSc1nc2ccccc2[nH]1)N1CCOCC1,-2.62%
2,Cc1cc(C)nc(NC(=S)N2CCN(c3noc4ccccc34)CC2)c1,-3.73%
3,Cc1ccc(N[S+](=O)([O-])c2cc3c(cc2NC2CC2)NC(=O)CC3)cc1C,-7.22%
4,O=c1c2ccc(C(F)(F)F)cc2nc2sc(Nc3ccc4c(c3)CCC4)nn12,6.94%
5,Cc1cc2c(s1)c1cnn(Cc3cccc(C(F)(F)F)c3)c(=O)c1n2C,5.12%
6,c1coc(CNc2nc(-c3cccs3)nc3ccccc23)c1,0.931%
7,FC(F)(F)c1ccccc1-c1nc(NCc2ccc(-c3cccc4ccccc34)cc2)c2ccccc2n1,7.88%
8,Cc1c(P(=S)(c2ccccc2)c2ccccc2)c2ccccc2n1Cc1ccccc1,0.589%
9,COc1ccc(OC2=NS(=O)(=O)c3ccccc32)cc1,1.06%
10,Cc1cc(C)nc(NC(=S)N2CCN(c3cc(Cl)cc(Cl)c3)CC2)c1,-8.39%
11,O=C(O)c1ccc(S(=O)(=O)N[C@H](Cc2ccccc2)C(=O)O)cc1,-2.66%
12,O=C1CCCC2=C1C(c1[nH]ncc1Cl)NC(=NCCc1cccnc1)N2 (stereo not given),-0.64%
13,O=C(CSc1ccccc1)Nc1nnc(COc2ccc(Cl)cc2)s1,4.63%
14,O=C(Nc1nnc(-c2ccncc2)s1)Oc1ccc2ccccc2c1,0.0482%
15,Cc1cc2c(s1)c1cnn(Cc3ccc(Br)cc3F)c(=O)c1n2C,5.52%
16,COc1ccc(C2=Nn3c(nnc3-c3ccccc3C)SC2)cc1OC,-3.78%
17,Cc1ccnc(NC(=S)N2CCN(c3cccc(N(C)C)c3)CC2)c1,-17%
18,O=C1c2ccccc2NC(c2ccc(-c3cccc(F)c3)o2)N1O (stereo not given),-8.38%
19,Cc1cc(NC(=O)c2ccc([S+](=O)([O-])NCc3ccc(Cl)c(Cl)c3)cc2)no1,-0.528%
20,COc1cc(-c2ccc3ncnc(NCc4cccs4)c3c2)cc(OC)c1OC,-3.42%
